Compounds with a hit are over-represented: about 1.7% of the library has one in this group of screens.
SSB-PriA inh – blocks PriA binding to SSB C-terminal tail; AlphaScreen SSBct-PriA binding, biotinylated peptide; inhibition, % at 33 µM; 0.6% of 430,000 active; AID 1272365; in the data active = inhibition mostly above about 37%, no sharp cut-off; inactive = mostly below about 20%;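 also: plate controls were negative control peptide for no effect and reference peptide for full effect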
PrPC surface inh – cell surface PrPC inhibition, primary TR-FRET screen | TR-FRET read-out | inhibition, % at 13.8 µM | 0.43% of 370,000 active | AID 720596; in the data active = inhibition above about 24%; also: 0% = median of the test wells and 100% = reference compound wells
PfHsp40 rescue – rescue of PfHsp40-mediated yeast toxicity | S. cerevisiae expressing PfHsp40, growth rescue, ATP luminescence | growth rescue, % at 12.5 µM | 0.68% of 340,000 active | AID 504582; in the data active = growth rescue above about 28%, passing the limit was not always enough;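 also: yeast W303a lacking pdr1 and pdr3 grown in galactose medium; growth measured after three days at 30 °C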
PrP 5UTR inh – inhibition of PrP 5' UTR reporter expression | cell-based PrP 5' UTR mRNA reporter, plate reader | AID 488862 | inhibition, % (test concentration not listed) | 0.35% of 340,000 active; in the data active = inhibition above about 52%; also: 0 = median of the neutral control wells
Yp Topo-I inh – blocks Yersinia pestis topoisomerase I activity. Y. pestis Topo-I cleavage product accumulation, plate reader. activity, % at 10 µM. 0.064% of 360,000 active. AID 504884; in the data active = activity above about 50%, passing the limit was not always enough
BJeLR viability – BJeLR cell viability loss; BJeLR (HRASV12) viability, CellTiter-Glo ATP luminescence, 48 h; inhibition, % (test concentration not listed); 0.17% of 300,000 active; AID 1554; in the data active = inhibition above about 50%
The depositor's hits bear a star; ! = not active in a repeat.

For COc1ccc(-n2ccnc2SCC(=O)Nc2cccc3ccccc23)cc1 the results were SSB-PriA inh 58*.
Cn1cccc1Cc1nnc(SCC(=O)Nc2ccc3c(c2)OCO3)n1-c1ccc(Cl)cc1 was read as SSB-PriA inh 87*.
Screening Cc1cc(C)c2nc(N(CCN(C)C)C(=O)c3ccc4ccccc4c3)sc2c1 returned SSB-PriA inh 38*!, PrPC surface inh -6, PfHsp40 rescue 5, PrP 5UTR inh -6, Yp Topo-I inh 16 and BJeLR viability -1.
For NC(N)=N/N=C/c1ccc(N(c2ccccc2)c2ccccc2)cc1 the results were PrPC surface inh -1, PfHsp40 rescue 105*, PrP 5UTR inh -15, Yp Topo-I inh -43 and BJeLR viability 7.
`Cc1ccccc1N=C1NN=C(c2ccccc2F)CS1` gave SSB-PriA inh 39*, PrPC surface inh 7, PfHsp40 rescue 0, PrP 5UTR inh -64, Yp Topo-I inh 1 and BJeLR viability -4.
For CCCCn1c(=O)[nH]c(=O)c2c1nc(-c1ccsc1)n2Cc1ccccc1 the results were SSB-PriA inh -12, PrPC surface inh -3, PfHsp40 rescue 0, PrP 5UTR inh -17, Yp Topo-I inh 59* and BJeLR viability 5.
`O=S(=O)(NCC(c1ccco1)N1CCc2ccccc21)c1ccccc1` (stereo not given) gave SSB-PriA inh 25*!, PrPC surface inh 3, PfHsp40 rescue -1, PrP 5UTR inh -4, Yp Topo-I inh 12 and BJeLR viability 3.
Screening Cc1cc2ncc(CCCNC(=O)NC(c3ccccc3)c3ccccc3)cn2n1 returned SSB-PriA inh 0.
Screening O=C1C=C(Nc2ccccc2O)c2ccccc2C1=O returned SSB-PriA inh 43, PrPC surface inh -26, PfHsp40 rescue 74*, PrP 5UTR inh -67, Yp Topo-I inh 4 and BJeLR viability -5.
For Cc1ccc(NC(=S)N/N=C/c2c(Cl)cccc2Cl)c(C)c1 the results were PrPC surface inh 17, PfHsp40 rescue 1, PrP 5UTR inh 39, Yp Topo-I inh 8 and BJeLR viability 53*.
`c1cc2c(s1)CCNC2` gave SSB-PriA inh 9.
For CCOC(=O)c1c(NC(=O)c2ccco2)sc2c1CCC(C)C2 (stereo not given) the results were SSB-PriA inh -5.
Screening COc1ccc(-c2cc(-c3nc4ccccn4c3NCc3ccccc3)ccc2OC)cc1 returned SSB-PriA inh -3, PrPC surface inh 85*, PfHsp40 rescue 1, PrP 5UTR inh 16 and Yp Topo-I inh 6.
Screening O=C(c1ccc(Br)cc1)c1ccc(N2CCOCC2)c([N+](=O)[O-])c1 returned SSB-PriA inh 82*.
Cc1cccc2sc(OC3CN(C(=O)Nc4ccccc4Cl)C3)nc12 was read as SSB-PriA inh -18.
For CS(=O)(=O)c1ccc2nc(NC(=O)c3ccccc3Cl)sc2c1 the results were SSB-PriA inh -7, PrPC surface inh 6, PfHsp40 rescue 0, PrP 5UTR inh -24, Yp Topo-I inh 1 and BJeLR viability 4.
For COc1ccc(-n2nnnc2CNC(=O)c2cccc(C(F)(F)F)c2)cc1 the results were SSB-PriA inh -11.
Cc1ccc([C@H]2C(C(=O)O)=CC[C@@H](c3ccc(Cl)cc3)N2S(=O)(=O)c2ccc(C)cc2)cc1 was read as SSB-PriA inh 8, PrPC surface inh -1, PfHsp40 rescue 46*, PrP 5UTR inh 8 and Yp Topo-I inh 8.
For O=C(C(O)c1ccccc1)N1CCCC(Oc2cnccn2)C1 (stereo not given) the results were SSB-PriA inh -18.
Screening O=C(CNC(=O)C(c1ccccc1)c1ccccc1)N/N=C/c1cccc(O)c1 returned SSB-PriA inh inactive.
For COc1cc(-c2noc(C)c2C#Cc2ccccn2)cc(OC)c1OC the results were SSB-PriA inh -15, PrPC surface inh 15, PfHsp40 rescue 3, PrP 5UTR inh 18, Yp Topo-I inh 6 and BJeLR viability 14.
`O=C(NNC(=O)c1cc(=O)c2ccccc2o1)c1ccc(=O)n(Cc2ccccc2)c1` gave SSB-PriA inh -6.
CCOC(=O)c1sc(NC(=O)C2C(C=C(Cl)Cl)C2(C)C)c(C(=O)OCC)c1C (stereo not given) was read as SSB-PriA inh 5.
Screening O=C(N/N=C/c1cccnc1)c1ccc2ccccc2c1O returned PrPC surface inh -7, PfHsp40 rescue 0, PrP 5UTR inh -16 and Yp Topo-I inh -2.
Screening Cc1ccc2cc(C(c3nnnn3Cc3ccccc3)N3CCc4ccccc43)c(=O)[nH]c2c1C (stereo not given) returned SSB-PriA inh 12, PrPC surface inh 26*, PfHsp40 rescue 0, PrP 5UTR inh -12, Yp Topo-I inh 21 and BJeLR viability -2.
Screening Cc1ccc(-n2ccnc2N2CCN(C(=O)c3c(F)cccc3Cl)CC2)cc1 returned SSB-PriA inh 62*.
For O=C(Cn1c(=O)oc2cc(S(=O)(=O)N3CCCC3)ccc21)NCc1ccc(F)cc1 the results were SSB-PriA inh 104*, PrPC surface inh 4, PfHsp40 rescue 0, PrP 5UTR inh -16, Yp Topo-I inh 8 and BJeLR viability 17.
`N#Cc1nc(-c2ccc(Cl)cc2)oc1N1CCCCC1` gave SSB-PriA inh 65*, PrPC surface inh -4, PfHsp40 rescue 1, PrP 5UTR inh -2, Yp Topo-I inh 12 and BJeLR viability -4.
Cc1nn(C(C)(C)C)c(OC(=O)c2cccs2)c1S(=O)(=O)c1ccccc1 was read as SSB-PriA inh -20, PrPC surface inh -4, PfHsp40 rescue 67*, PrP 5UTR inh -9, Yp Topo-I inh 9 and BJeLR viability 2.
Screening CCc1ccc(C(C)NC(=S)NC2CCCCC2)cc1 (stereo not given) returned SSB-PriA inh -30, PfHsp40 rescue 83*, PrP 5UTR inh -14, Yp Topo-I inh 9 and BJeLR viability 7.
`COc1ccc(OC)c(NC(=O)N2CCN(c3cc(OC)nc(OC)n3)CC2)c1` gave SSB-PriA inh -6.
